# Whole data set: some 81,000 sequences, median “one-hybrid fitness for binding NBS DNA” near -0.1, cut for the highest 2% near 0.36. Many of the other results were omitted from the sample, so the highest values are more common in it than they were.
# B1: Caulobacter ParB omega fusion; a variant is named by its letters at X, in order, B8GW30 (parent)
# chain: MESVVVGEPGMSEGRRGLGRGLSALLGEVDAAPAQAPGEQLGGSREAPIEILQRNPDQPRRTFREEDLEDLSNSIREKGVLQPILVRPSPDTAGEYQIVAGERAWRAAQRAGLKTVPIMVRELDDLAVLEIGIIENVQRADLNVLEEALSYKVLMEKFERTQENIAQTIGKSXSHVANXMRLLXLPDEVQSYLVSGELTAXHARAIAAAADPVALAKQIIEGGLSVRETEALARKAPNLSAGKSKGGRPPRVKDTDTQALESDLSSVLGLDVSIDHRGSTGTLTITYATLEQLDDLCNRLTRGI
# Variants of: B1
# Test: one-hybrid fitness for binding NBS DNA (the Noc-binding site; scaled: cognate 1, non-cognate 0); higher = stronger binding
# Conditions: with NBS DNA site
# Procedure, shortened: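 The reporter was HIS3, with the binding site 19 bp from the promoter, in E. coli USO used for bacterial one-hybrid selection of Caulobacter ParB libraries with four specificity codons randomised. Growth was on M9 lacking histidine, with 0.1 mM IPTG and 5 mM 3-AT, for 48 hours at 37°C. Illumina sequencing covered plasmids before and after selection; three replicate libraries were pooled and variants with under 10 reads dropped. A fitness score is the log change in variant-to-wild-type read ratio, rescaled to the cognate and non-cognate references.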
row,Variant,one-hybrid fitness for binding NBS DNA
1,AHHE,≤ 0.2
2,WMIS,≤ 0.2
3,DNAG,≤ 0.2
4,VKPI,≤ 0.2
5,VNAV,≤ 0.2
6,CCMW,≤ 0.2
7,QMGI,≤ 0.2
8,TSPL,≤ 0.2
9,RQFK,≤ 0.2
10,VLYA,≤ 0.2
11,QHGK,≤ 0.2
12,IVPF,≤ 0.2
13,PKES,≤ 0.2
14,VFPS,≤ 0.2
15,FLQS,≤ 0.2
16,QVPL,≤ 0.2
17,LTRI,≤ 0.2
18,GFGY,≤ 0.2
19,SVNC,≤ 0.2
20,RLRA,0.295
21,RRCA,0.584
22,RCHA,0.307
23,RCWA,≤ 0.2

row,Variant,one-hybrid fitness for binding NBS DNA
1,RSHA,≤ 0.2
2,RRWA,0.546
3,RPWA,≤ 0.2
4,RCCA,0.268
5,RARA,0.309
6,RRHA,0.66
7,RRRA,0.671
8,RPCA,≤ 0.2
9,PPGV,≤ 0.2
10,IQLC,≤ 0.2
11,EVWT,≤ 0.2
12,YTCT,≤ 0.2
13,YRGS,≤ 0.2
14,DVKL,≤ 0.2
15,HVRW,≤ 0.2
16,NNGC,≤ 0.2
17,KTNT,0.226
18,RCQA,0.238
19,RRLA,0.584
20,RRPA,0.282
21,RPMA,≤ 0.2
22,RSQA,≤ 0.2
23,RSLA,≤ 0.2

row,Variant,one-hybrid fitness for binding NBS DNA
1,RCLA,≤ 0.2
2,RCIA,≤ 0.2
3,RCMA,≤ 0.2
4,RRMA,0.591
5,RRIA,0.552
6,RRQA,0.695
7,APCY,≤ 0.2
8,TLCF,≤ 0.2
9,NTLF,≤ 0.2
10,CLPC,≤ 0.2
11,DMHR,≤ 0.2
12,GSQM,≤ 0.2
13,RREA,0.44
14,RSEA,≤ 0.2
15,RCEA,≤ 0.2
16,STQW,≤ 0.2
17,SNSF,≤ 0.2
18,WTSV,≤ 0.2
19,QTWQ,≤ 0.2
20,QTIQ,≤ 0.2
21,QTVQ,0.534
22,QTKQ,0.568
23,YDNH,≤ 0.2

row,Variant,one-hybrid fitness for binding NBS DNA
1,MVEY,≤ 0.2
2,KRES,0.264
3,KRHS,0.464
4,KRRH,0.422
5,KRHD,≤ 0.2
6,KRRP,≤ 0.2
7,KRFS,0.358
8,KRAD,≤ 0.2
9,KRAS,0.409
10,KRDH,≤ 0.2
11,KRIS,0.308
12,KRHN,≤ 0.2
13,KRYS,0.447
14,GYTL,≤ 0.2
15,SSDL,≤ 0.2
16,SLMH,≤ 0.2
17,HKYA,≤ 0.2
18,YCMR,≤ 0.2
19,HEIR,≤ 0.2
20,KRSH,0.205
21,KRNS,0.453
22,KRSS,0.421
23,KRNH,0.265

row,Variant,one-hybrid fitness for binding NBS DNA
1,KRDS,0.28
2,KCRS,0.216
3,KRRN,0.217
4,KRQH,0.221
5,KRRS,0.549
6,KRSN,≤ 0.2
7,KRQS,0.443
8,KRQN,≤ 0.2
9,VPML,≤ 0.2
10,PIAK,≤ 0.2
11,QDVN,≤ 0.2
12,APGE,≤ 0.2
13,GIHG,≤ 0.2
14,KCYL,≤ 0.2
15,KRWH,≤ 0.2
16,KRCS,0.387
17,KRWS,0.436
18,KRCH,≤ 0.2
19,KRCN,≤ 0.2
20,KRWN,≤ 0.2
21,WTHQ,≤ 0.2
22,AAML,≤ 0.2
23,VNPF,≤ 0.2

row,Variant,one-hybrid fitness for binding NBS DNA
1,GHPM,≤ 0.2
2,CVHG,≤ 0.2
3,RNRP,≤ 0.2
4,RNDT,≤ 0.2
5,RNRS,0.491
6,RNVT,≤ 0.2
7,RNYT,≤ 0.2
8,RNRT,0.391
9,RNKT,0.46
10,RNKD,≤ 0.2
11,RNYS,≤ 0.2
12,YKHS,≤ 0.2
13,KGVE,≤ 0.2
14,RMGS,0.461
15,RLGS,0.419
16,RIGS,0.369
17,RLGP,≤ 0.2
18,RMGP,≤ 0.2
19,RSGS,0.419
20,RSGD,≤ 0.2
21,RMGD,≤ 0.2
22,RIGN,≤ 0.2
23,RLGD,≤ 0.2

row,Variant,one-hybrid fitness for binding NBS DNA
1,RIGP,≤ 0.2
2,RSGN,≤ 0.2
3,CRQG,≤ 0.2
4,LDLL,≤ 0.2
5,AGNM,≤ 0.2
6,AITP,≤ 0.2
7,AYSK,≤ 0.2
8,DEHT,≤ 0.2
9,IPES,≤ 0.2
10,ERQV,≤ 0.2
11,QYAC,≤ 0.2
12,KLFS,≤ 0.2
13,RHER,0.235
14,EADR,≤ 0.2
15,KFKV,≤ 0.2
16,RKGN,≤ 0.2
17,RHGS,0.368
18,RKGD,≤ 0.2
19,RAGD,≤ 0.2

# — a collection of fitness landscapes (doi:10.1016/j.celrep.2020.107928)
